Test results reported in PubChem BioAssay AID463116 (University of Pittsburgh Molecular Library Screening Center, 2010).
About 710 (71%) of roughly 1,000 compounds were called active. Another 7% or so got no clear call; they are omitted.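 How the source made its calls: active means inhibition of receptor movement into the nucleus at or above a set limit in both runs, with normal cell brightness and cell count; inconclusive means limit reached in only one run, brightness and count normal; inactive means the rest.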 The set was probably picked from earlier hits. Not all results are given here.

Assay: blockers of dexamethasone-driven GR-EGFP nuclear import – imaging, high-content imaging, GR-EGFP cells, confirmation (AID 463116);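 on inhibition: dexamethasone at 1 µM final in well for 30 min; nuclear minus cytoplasmic GR-EGFP mean intensity difference in channel 2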
Conditions: 3617.4 GR-EGFP nuclear translocation imaging, dexamethasone-induced, at 20 µM; inhibition: stronger effect = higher value; z-score: measured here: cell count per field

Structure (SMILES)	inhibition	z-score
N#C/C(=C/c1ccc(N2CCCCC2)o1)C(=O)NCCc1c[nH]c2ccccc12	96.8% (active)	0.0808
Cc1[nH]c(=O)c(C(=O)/C=C/c2ccccc2)c2c1CCCC2	71.9% (active)	0.213
C[C@@H]1C[C@@H]2O[C@H]2/C=C\C=C\C(=O)Cc2c(Cl)c(O)cc(O)c2C(=O)O1	90.1% (active)	-0.431
Nc1c(C(=O)c2cccs2)sc2nsc(SCCN3CCCCC3)c12	91.8% (active)	0.159
Cc1cc(C)c2c3c(sc2n1)C(c1ccccc1)C(C#N)=C(N)O3 (stereo unspecified)	23.6% (inactive)	0.166
Cc1cc(-c2n[nH]c(=S)n2/N=C/C(Br)=C/c2ccccc2)n[nH]1	80.8% (active)	0.326
CCN1/C(=C/c2ccc3ccc(C)cc3[n+]2CC)Sc2ccccc21	99.7% (active)	0.0317
O=C(CCl)N(Cc1cccc([N+](=O)[O-])c1)c1cccc(Cl)c1	84.8% (active)	0.159
O=C(/C=C/Sc1ncn[nH]1)c1ccc(Cl)cc1	69.1% (active)	0.228
C=CS(=O)c1sc(Cl)c(N2CCOCC2)c1[N+](=O)[O-] (stereo unspecified)	83.2% (active)	-0.577
O=C(CCl)Nc1cccc(CP(=O)(c2ccccc2)c2ccccc2)c1	63.6% (active)	0.239
Cc1cc(C(=O)NCCc2ccc(Cl)cc2)n(-c2ccccc2)n1	16.2% (inactive)	0.17
O=C1/C(=C\c2cccnc2)CN(Cc2ccccc2)C/C1=C\c1cccnc1	81.1% (active)	0.0646
CCC1=C/C(=C\c2ccc3c(c2)OCO3)C(=O)S1	30.5% (inactive)	0.474
Oc1c(C=Nc2cccc3nsnc23)ccc2ccccc12	23.9% (inactive)	0.36
Cc1cccc(Oc2c([N+](=O)[O-])c(=O)n(C)c3ccccc23)c1	65.6% (active)	0.355
CC1=C/C(=N\OS(=O)(=O)c2ccccc2)C=CC1=O	85.1% (active)	0.68
COc1ccc(C(CCN(Cc2ccc(OC)c(OC)c2)C(=O)CCl)c2ccccc2)cc1 (stereo unspecified)	90.9% (active)	-0.513
COc1ccc(NC(=O)/C(Cl)=C(/Cl)S(=O)Cc2ccc(C)cc2)cn1 (stereo unspecified)	76.8% (active)	0.179

Structure (SMILES)	inhibition	z-score
COc1ccc(-c2cc(C(F)(F)F)nc(S(C)(=O)=O)n2)cc1OC	51.4% (active)	0.253
COc1ccc(C(=O)NCC(=O)N/N=C/c2ccc([N+](=O)[O-])o2)cc1OC	59.2% (active)	-0.0055
O=C1C=C(c2ccc(Cl)cc2)C(=O)N1Nc1ccccc1	81% (active)	1.03
O=C(Nc1ccccc1)c1nnsc1S(=O)(=O)c1ccc(Cl)cc1	38.8% (inactive)	-5.42
Clc1cccc(-c2nc3nc4ccccc4nc3n2Cc2ccco2)c1	12.8% (inactive)	0.105
CC(C)(C)C1C/C(=C/c2ccco2)C(=O)/C(=C/c2ccco2)C1 (stereo unspecified)	184% (inactive)	0.226
Cc1cc(C)nc(S/C=C/C(=O)c2ccccc2)n1	68.4% (active)	1.05
Cc1cccc2cc3c(N)c(C(=O)N4CCCc5ccccc54)sc3nc12	97.1% (active)	-0.357
CCN(CC)c1ccc2oc(=O)c(C)nc2c1	82.6% (active)	0.353
COc1cc2c(cc1O)C(SC)=NC(C)(C)C2	79.1% (active)	0.013
COc1ccc(-c2csc3nc(-c4ccccc4F)oc(=O)c23)cc1OC	76.8% (active)	0.201
CC1CCN(C(=O)c2ccc(S(=O)(=O)Cc3cc(F)ccc3F)c([N+](=O)[O-])c2)CC1	37.2% (inactive)	0.248
O=S1(=O)CCC(NC(=S)SCc2ccccc2Br)C1 (stereo unspecified)	67.1% (active)	-0.249
CC1(C)CCSC(/C=C/c2ccccc2)=N1	90.7% (active)	-0.988
CCOC(=O)C(=Cc1ccccc1OC)C(=O)OCC	82.2% (active)	0.778
Nc1ccccc1SC(C[N+](=O)[O-])c1ccccc1 (stereo unspecified)	71.2% (active)	-0.448
O=[N+]([O-])c1cc(S(=O)(=O)CCCN2CCOCC2)ccc1F	80.5% (active)	0.409
COC(=O)/C=C\C(=O)Nc1cccc([N+](=O)[O-])c1	77.7% (active)	-1.06
Cn1c(=O)c([N+](=O)[O-])c(Oc2ccccc2)c2ccccc21	77.8% (active)	0.222
